Data reported in the supplement of paper PMC10849652.
Targets with a hit are over-represented here; the source holds about 7,900 in all. About 0.6% of all pairs of compound and target were hits.

Tests used:
Test in all cases: log2 fold change, soluble protein after heating vs DMSO (PISA); higher = thermal stabilisation; K562 cells, 10 uM, 30 min; active = over 0.2 and 3.5 SD of the protein, either way, in both replicates (recomputed)
[1] = compound: CC[C@@H]1C(=O)N(C)c2cnc(Nc3ccc(C(=O)NC4CCN(C)CC4)cc3OC)nc2N1C1CCCC1
Outline: (§1)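 Quantification of soluble protein used TMTpro 16plex LC-MS/MS, with channel sums equalised. Samples were the supernatant after 21,000xg for 90 min of pooled aliquots from K562 cells (2×10^6 cells/mL) treated with 10 μM compound for 30 min, heated for 3 min over 48°C-58°C, and extracted in PBS with 0.5% NP-40 at 4°C. Values, from duplicates, describe thermal stability against control samples on a log2 fold-change scale.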

[2] = compound: CC[C@@H]1C(=O)N(C)c2cnc(Nc3ccc(C(=O)N[C@H]4CC[C@H](N5CCN(CC6CC6)CC5)CC4)cc3OC)nc2N1C(C)C [volasertib]
Outline: as §1

[3] = compound: CC[C@H](C)N1C=C(C2=C(C=C(C=C21)C3=CN=C(C=C3)N4CCNCC4)C(=O)NCC5=C(C=C(NC5=O)C)C)C
Outline: as §1

[4] = compound: CC[C@H](C)[C@@H](C(=O)N[C@@H]([C@@H](C)O)C(=O)N[C@@H](CC(C)C)C(=O)[C@]1(CO1)C)NC(=O)[C@H]([C@@H](C)CC)N(C)C(=O)C [epoxomicin]
Outline: as §1

[5] = compound: CCn1c(C(=O)N(C2CC2)C2CC2)cc2c3c(ncn3C)c(Nc3cc(C)n(C)n3)nc21
Outline: as §1

[6] = compound: CCn1cc(-c2ccnc3[nH]c(-c4cccc(CN(C)C)c4)cc23)c(-c2ccc(NC(=O)N(C)C)cc2)n1
Outline: as §1

[7] = compound: CN(C)CC(=O)Nc1ccc2[nH]c(=O)c3ccccc3c2c1
Outline: as §1

[8] = compound: CN(CCOC1=CC=C(C=C1)C[C@H]2C(=O)NC(=O)S2)C3=CC=CC=N3 (racemic) [rosiglitazone]
Outline: as §1

[9] = compound: CN1C2=C(C3=C1C(=O)N(N=C3)CC4=CC(=CC=C4)N)SC(=C2)S(=O)C
Outline: as §1

[10] = compound: CN1CCC(CNc2ccc3ncc(-c4cccc(OC(F)(F)F)c4)n3n2)CC1
Outline: as §1

[11] = compound: CN1CCN(CCOc2cc(OC3CCOCC3)c3c(Nc4c(Cl)ccc5c4OCO5)ncnc3c2)CC1 [saracatinib]
Outline: as §1

[12] = compound: CN1CCN(c2nc(C3=C(c4c[nH]c5ccccc45)C(=O)NC3=O)c3ccccc3n2)CC1 [sotrastaurin]
Outline: as §1

[13] = compound: CN1CC[C@H](c2c(O)cc(O)c3c(=O)cc(-c4ccccc4Cl)oc23)[C@H](O)C1 [alvocidib]
Outline: as §1

[14] = compound: CN1CCc2c(c3ccccc3n2Cc2ccc(C(=O)NO)cc2)C1 [Tubastatin A]
Outline: as §1

[15] = compound: CNC(=O)C1=CC=CC=C1NC2=NC(=NC=C2Cl)NC3=C(C=C(C=C3)N4CCOCC4)OC
Outline: as §1

[16] = compound: CNC(=O)c1ccc(Nc2ncc(C(F)(F)F)c(NCc3nccnc3N(C)S(C)(=O)=O)n2)cc1 [defactinib]
Outline: as §1

[17] = compound: CNCc1ccc(-c2[nH]c3cc(F)cc4c3c2CCNC4=O)cc1 [rucaparib]
Outline: as §1

[18] = compound: CNc1nc(-c2ccc3c(N)n[nH]c3c2)cc(N2C[C@@H](C(=O)NC3CCCCC3)CC[C@H]2C)n1
Outline: as §1

[19] = compound: COC(=O)N[C@@H](C)CNc1nccc(-c2cn(C(C)C)nc2-c2cc(Cl)cc(NS(C)(=O)=O)c2F)n1 [encorafenib]
Outline: as §1

[20] = compound: COC(=O)[C@H](CCSC)NC(=O)C1=C(C=C(C=C1)NC[C@H](CS)N)C2=CC=CC=C2
Outline: as §1

Measured: log2 fold change

EBNA1BP2 (UniProt Q99848)
inactive: [1] 0.167 | [2] 0.351 | [3] 0.021 | [4] -0.343 | [5] -0.059 | [6] 0.132 | [7] -0.106 | [8] -0.25 | [9] 0.379 | [10] 0.197 | [11] -0.081 | [12] -0.138 | [13] 0.165 | [14] 0.34 | [15] -0.047 | [16] 0.512 | [17] 0.23 | [18] 0.142 | [19] 0.13 | [20] 0.086

DPH5 isoform 5 (UniProt Q9H2P9)
Chain of UniProt Q9H2P9 (Q9H2P9 whole entry, looked up): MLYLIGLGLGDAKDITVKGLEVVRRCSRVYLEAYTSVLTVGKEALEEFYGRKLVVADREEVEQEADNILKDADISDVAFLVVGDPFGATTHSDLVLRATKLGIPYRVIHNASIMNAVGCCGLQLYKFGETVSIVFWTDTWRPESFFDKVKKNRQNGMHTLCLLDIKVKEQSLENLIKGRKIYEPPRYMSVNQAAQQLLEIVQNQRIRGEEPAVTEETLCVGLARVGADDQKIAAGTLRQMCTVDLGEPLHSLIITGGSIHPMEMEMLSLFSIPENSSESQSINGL
inactive: [1] 0.047 | [2] 0.08 | [3] -0.022 | [4] 0.049 | [5] -0.055 | [6] -0.018 | [7] -0.013 | [8] 0.013 | [9] -0.115 | [10] 0.034 | [11] -0.007 | [12] -0.017 | [13] -0.064 | [14] -0.022 | [15] 0.07 | [16] 0 | [17] -0.061 | [18] 0 | [19] 0.025 | [20] 0.004

DBT (UniProt P11182)
Chain of UniProt P11182 (P11182 whole entry, looked up): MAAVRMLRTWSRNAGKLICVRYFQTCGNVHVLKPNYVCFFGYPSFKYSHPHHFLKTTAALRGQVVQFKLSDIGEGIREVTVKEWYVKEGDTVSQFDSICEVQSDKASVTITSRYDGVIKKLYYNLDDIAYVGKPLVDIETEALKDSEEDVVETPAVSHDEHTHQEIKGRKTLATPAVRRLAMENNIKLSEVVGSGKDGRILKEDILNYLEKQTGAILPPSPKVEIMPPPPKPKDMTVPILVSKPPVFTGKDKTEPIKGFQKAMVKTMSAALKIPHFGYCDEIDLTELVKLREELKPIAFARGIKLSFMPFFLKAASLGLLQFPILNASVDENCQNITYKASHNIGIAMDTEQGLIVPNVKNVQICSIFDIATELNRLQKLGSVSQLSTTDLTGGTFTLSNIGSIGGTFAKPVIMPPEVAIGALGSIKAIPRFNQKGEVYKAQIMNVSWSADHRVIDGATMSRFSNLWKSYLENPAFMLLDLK
inactive: [1] 0.068 | [2] 0.009 | [3] -0.01 | [4] -0.022 | [5] -0.018 | [6] -0.001 | [7] -0.14 | [8] -0.025 | [9] 0.015 | [10] 0.045 | [11] -0.012 | [12] 0.025 | [13] 0.009 | [14] -0.072 | [15] 0.048 | [16] 0.071 | [17] 0.089 | [18] -0.03 | [19] 0.046 | [20] -0.013

DHX40 (UniProt Q8IX18)
Chain of UniProt Q8IX18 (Q8IX18 whole entry, looked up): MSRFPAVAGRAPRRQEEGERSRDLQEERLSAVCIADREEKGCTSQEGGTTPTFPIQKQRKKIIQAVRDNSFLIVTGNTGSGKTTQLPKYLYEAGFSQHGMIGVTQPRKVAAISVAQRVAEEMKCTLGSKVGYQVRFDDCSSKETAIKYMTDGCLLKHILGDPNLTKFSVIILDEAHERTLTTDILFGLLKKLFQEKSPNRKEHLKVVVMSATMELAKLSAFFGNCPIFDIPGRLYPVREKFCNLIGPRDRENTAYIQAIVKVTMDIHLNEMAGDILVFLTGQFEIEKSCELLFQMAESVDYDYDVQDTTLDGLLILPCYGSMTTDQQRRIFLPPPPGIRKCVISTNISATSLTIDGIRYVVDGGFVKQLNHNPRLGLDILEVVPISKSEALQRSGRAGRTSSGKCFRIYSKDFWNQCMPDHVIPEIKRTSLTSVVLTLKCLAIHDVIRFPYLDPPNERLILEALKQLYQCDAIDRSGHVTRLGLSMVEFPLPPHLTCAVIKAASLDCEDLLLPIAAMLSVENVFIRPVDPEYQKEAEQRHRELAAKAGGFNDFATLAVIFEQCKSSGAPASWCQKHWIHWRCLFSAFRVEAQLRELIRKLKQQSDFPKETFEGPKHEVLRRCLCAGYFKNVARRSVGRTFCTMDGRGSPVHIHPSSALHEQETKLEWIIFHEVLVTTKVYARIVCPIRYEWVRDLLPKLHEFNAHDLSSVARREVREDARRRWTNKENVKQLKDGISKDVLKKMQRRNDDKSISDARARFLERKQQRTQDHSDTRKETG
inactive: [1] -0.006 | [2] -0.236 | [3] 0.188 | [4] -0.037 | [5] -0.074 | [6] -0.013 | [7] 0.026 | [8] 0.166 | [9] -0.076 | [10] -0.029 | [11] 0.069 | [12] -0.025 | [13] -0.052 | [14] 0.053 | [15] -0.043 | [16] -0.163 | [17] 0.087 | [18] 0.013 | [19] 0.068 | [20] -0.039

DBNL isoform 3 (UniProt Q9UJU6)
Chain of UniProt Q9UJU6 (Q9UJU6 whole entry, looked up): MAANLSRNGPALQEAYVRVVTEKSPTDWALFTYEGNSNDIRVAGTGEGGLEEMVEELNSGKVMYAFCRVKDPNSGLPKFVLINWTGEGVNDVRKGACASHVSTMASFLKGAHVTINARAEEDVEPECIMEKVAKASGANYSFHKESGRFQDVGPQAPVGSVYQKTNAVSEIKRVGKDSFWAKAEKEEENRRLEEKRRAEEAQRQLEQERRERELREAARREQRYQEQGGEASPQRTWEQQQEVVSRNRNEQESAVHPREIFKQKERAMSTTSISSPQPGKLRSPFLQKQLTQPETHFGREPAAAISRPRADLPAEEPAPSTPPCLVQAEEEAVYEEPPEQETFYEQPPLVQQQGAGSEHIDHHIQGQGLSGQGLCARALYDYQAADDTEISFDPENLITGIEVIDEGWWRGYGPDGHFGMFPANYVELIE
active: [2] -0.367
inactive: [1] -0.143 | [3] 0.031 | [4] 0.012 | [5] -0.046 | [6] 0.007 | [7] 0.011 | [8] 0.095 | [9] -0.075 | [10] -0.109 | [11] 0.04 | [12] -0.014 | [13] -0.07 | [14] 0.009 | [15] 0.01 | [16] -0.106 | [17] -0.1 | [18] -0.05 | [19] 0.061 | [20] -0.004

EEF1G isoform 2 (UniProt P26641)
inactive: [1] -0.164 | [3] 0.075 | [4] 0.008 | [5] -0.012 | [6] -0.005 | [7] 0.022 | [8] 0.005 | [9] 0.011 | [10] 0.016 | [11] -0.012 | [12] -0.041 | [13] -0.044 | [14] -0.008 | [15] 0.075 | [16] -0.051 | [17] 0.045 | [18] 0.02 | [19] 0.076 | [20] -0.047
active: [2] -0.364

DDX46 (UniProt Q7L014)
Chain of UniProt Q7L014 (Q7L014 whole entry, looked up): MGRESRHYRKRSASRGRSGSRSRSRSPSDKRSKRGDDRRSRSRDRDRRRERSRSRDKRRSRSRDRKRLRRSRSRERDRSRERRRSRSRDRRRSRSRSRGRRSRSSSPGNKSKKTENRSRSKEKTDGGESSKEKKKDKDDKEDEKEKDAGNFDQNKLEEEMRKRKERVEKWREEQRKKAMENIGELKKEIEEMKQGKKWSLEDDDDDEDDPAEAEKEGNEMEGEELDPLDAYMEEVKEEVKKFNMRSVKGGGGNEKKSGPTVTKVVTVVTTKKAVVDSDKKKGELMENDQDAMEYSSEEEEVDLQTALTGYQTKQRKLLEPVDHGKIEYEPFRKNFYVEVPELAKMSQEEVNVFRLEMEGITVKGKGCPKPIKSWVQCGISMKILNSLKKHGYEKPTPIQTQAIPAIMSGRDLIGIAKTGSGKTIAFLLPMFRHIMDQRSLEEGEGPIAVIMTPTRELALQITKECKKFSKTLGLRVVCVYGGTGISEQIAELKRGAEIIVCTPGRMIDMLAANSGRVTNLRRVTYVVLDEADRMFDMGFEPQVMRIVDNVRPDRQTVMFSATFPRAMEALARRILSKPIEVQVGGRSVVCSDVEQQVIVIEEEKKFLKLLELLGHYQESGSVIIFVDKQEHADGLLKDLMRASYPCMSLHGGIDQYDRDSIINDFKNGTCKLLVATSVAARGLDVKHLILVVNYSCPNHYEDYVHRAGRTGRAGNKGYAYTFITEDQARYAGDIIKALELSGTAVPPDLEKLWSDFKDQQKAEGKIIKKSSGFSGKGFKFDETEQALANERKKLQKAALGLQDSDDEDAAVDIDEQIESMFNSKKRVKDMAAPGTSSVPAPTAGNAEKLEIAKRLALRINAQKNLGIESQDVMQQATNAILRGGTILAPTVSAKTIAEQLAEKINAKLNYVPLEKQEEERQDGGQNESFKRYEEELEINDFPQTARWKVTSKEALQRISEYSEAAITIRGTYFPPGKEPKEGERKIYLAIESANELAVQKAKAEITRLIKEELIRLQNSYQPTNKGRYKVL
inactive: [1] -0.259 | [2] -0.275 | [3] 0.087 | [4] 0.192 | [5] -0.211 | [6] -0.129 | [7] 0.133 | [8] 0.106 | [9] -0.066 | [10] 0.087 | [11] 0 | [12] -0.197 | [13] -0.157 | [14] 0.101 | [15] 0.054 | [16] -0.296 | [17] -0.125 | [18] 0.028 | [19] 0.05 | [20] -0.085

ECPAS (UniProt Q5VYK3)
Chain of UniProt Q5VYK3 (Q5VYK3 whole entry, looked up): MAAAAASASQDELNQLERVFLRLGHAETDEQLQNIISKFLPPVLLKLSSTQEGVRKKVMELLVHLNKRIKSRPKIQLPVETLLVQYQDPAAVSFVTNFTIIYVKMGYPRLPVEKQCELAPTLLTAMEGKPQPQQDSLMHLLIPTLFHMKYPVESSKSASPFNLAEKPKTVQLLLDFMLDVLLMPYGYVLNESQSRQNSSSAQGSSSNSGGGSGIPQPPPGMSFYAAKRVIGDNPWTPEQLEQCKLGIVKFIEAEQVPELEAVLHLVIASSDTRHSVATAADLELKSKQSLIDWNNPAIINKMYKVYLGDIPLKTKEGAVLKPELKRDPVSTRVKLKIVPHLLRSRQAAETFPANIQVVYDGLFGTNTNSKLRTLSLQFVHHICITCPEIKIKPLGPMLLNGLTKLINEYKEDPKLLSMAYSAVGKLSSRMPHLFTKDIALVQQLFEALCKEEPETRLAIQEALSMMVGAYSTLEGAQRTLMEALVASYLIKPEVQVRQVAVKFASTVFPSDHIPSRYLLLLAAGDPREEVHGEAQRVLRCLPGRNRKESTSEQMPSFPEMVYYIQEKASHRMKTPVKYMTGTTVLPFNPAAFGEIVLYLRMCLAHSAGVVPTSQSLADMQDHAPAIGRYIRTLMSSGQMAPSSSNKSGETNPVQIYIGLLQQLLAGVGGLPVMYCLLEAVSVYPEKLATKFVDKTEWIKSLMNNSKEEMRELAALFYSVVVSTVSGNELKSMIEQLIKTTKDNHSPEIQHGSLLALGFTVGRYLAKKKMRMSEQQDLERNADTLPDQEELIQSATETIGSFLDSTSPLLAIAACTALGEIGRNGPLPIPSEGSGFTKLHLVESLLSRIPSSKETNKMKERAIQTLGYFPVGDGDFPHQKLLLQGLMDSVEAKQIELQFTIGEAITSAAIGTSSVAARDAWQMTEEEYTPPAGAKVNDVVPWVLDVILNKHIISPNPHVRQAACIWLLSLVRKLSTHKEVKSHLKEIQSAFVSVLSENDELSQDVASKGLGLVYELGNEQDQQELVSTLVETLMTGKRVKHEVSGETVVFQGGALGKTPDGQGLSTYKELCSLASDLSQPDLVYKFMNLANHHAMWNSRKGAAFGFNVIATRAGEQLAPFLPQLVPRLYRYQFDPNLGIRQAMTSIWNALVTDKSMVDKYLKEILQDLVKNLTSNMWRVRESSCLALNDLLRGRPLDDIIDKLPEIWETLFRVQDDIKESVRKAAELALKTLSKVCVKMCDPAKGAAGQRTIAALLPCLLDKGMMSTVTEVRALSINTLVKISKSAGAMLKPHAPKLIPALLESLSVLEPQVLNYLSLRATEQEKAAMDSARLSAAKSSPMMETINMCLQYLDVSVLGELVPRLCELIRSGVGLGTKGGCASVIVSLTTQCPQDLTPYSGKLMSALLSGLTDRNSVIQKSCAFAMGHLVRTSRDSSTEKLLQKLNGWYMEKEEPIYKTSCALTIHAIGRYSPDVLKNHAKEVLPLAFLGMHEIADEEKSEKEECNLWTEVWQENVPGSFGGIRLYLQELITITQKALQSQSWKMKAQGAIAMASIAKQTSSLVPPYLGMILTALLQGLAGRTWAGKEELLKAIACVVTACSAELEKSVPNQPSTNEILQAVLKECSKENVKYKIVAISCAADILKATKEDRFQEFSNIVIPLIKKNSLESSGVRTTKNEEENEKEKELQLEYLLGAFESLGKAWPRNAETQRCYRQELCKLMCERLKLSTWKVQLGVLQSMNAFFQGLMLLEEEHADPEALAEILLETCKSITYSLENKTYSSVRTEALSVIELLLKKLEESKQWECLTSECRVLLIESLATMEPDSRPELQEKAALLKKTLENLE
inactive: [1] -0.188 | [3] 0.093 | [5] -0.097 | [6] -0.029 | [7] 0.079 | [8] 0.041 | [9] 0.026 | [10] -0.143 | [11] -0.055 | [12] -0.124 | [13] -0.033 | [14] 0.038 | [15] 0.012 | [16] -0.06 | [17] 0.09 | [18] 0.027 | [19] 0.122 | [20] -0.045
active: [2] -0.602 | [4] 0.614
